Test [1] is described as follows: qHTS assay for small molecule agonists of the p53 signaling pathway (AID 651631; calls by dose curve; note: nearly all actives have a fitted effect of over 15% in size). The procedure, abridged: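 HCT-116 cells carrying a beta-lactamase reporter under p53 response elements were dosed with compound for 16 h at 37 °C. LiveBLAzer B/G FRET substrate was then added for 2 h at room temperature, and fluorescence intensity was read to detect pathway agonism.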
For orientation: In qHTS, concentration-response curves come from the screen itself.

Test [2] in a line: qHTS assay for small molecules that induce genotoxicity in human embryonic kidney cells expressing luciferase-tagged ATAD5 (AID 651632). Note: nearly all actives have a fitted effect of over 15% in size. In short, it runs like this: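 Genotoxicity read-out via ATAD5-luciferase: HEK293T cells, 16 hr compound incubation at 37C, Amplite detection.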
The nature of test [3]: qHTS assay for small molecule agonists of the p53 signaling pathway - cell viability (AID 651633; calls by dose curve;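 note: p53RE-bla HCT reporter cells with a stable beta-lactamase p53 reporter; series mostly up to about 83 µM; nearly all actives have a fitted effect of over 30% in size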). The procedure, abridged:
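p53RE-bla cells were treated with compound for 16 hours at 37 C. Cytotoxicity was then measured as CellTiter-Glo luminescence after 30 min at room temperature.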

A short description of test [4]: qHTS assay for small molecules that induce genotoxicity in human embryonic kidney cells expressing luciferase-tagged ATAD5 - cell viability (AID 651634; calls by dose curve; note: nearly all actives have a fitted effect of over 25% in size). The procedure, abridged:
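Live-cell protease activity (CellTiter-Fluor, fluorescence) indicates viability. HEK293T cells with luciferase-tagged ATAD5; 15.5 hr compound treatment at 37C.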

Test [5] can be described thus: qHTS assay for small molecule disruptors of the mitochondrial membrane potential - cell viability (AID 720634; calls by dose curve;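 note: human HepG2 liver cancer cells; series mostly up to about 83 µM; nearly all actives have a fitted effect of over 20% in size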). In short, it runs like this: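 Human hepatoma HepG2 cells were treated for 1 hr with test chemicals, then given m-MPI dye and CellTiter-Glo. Cell viability reflects luminescence proportional to cellular ATP.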
Test [6] can be described thus: qHTS assay to test for compound auto fluorescence at 590 nm (red) in HepG2 cells (AID 720674). In short, it runs like this: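 Fluorescence at 590 nm emission following 540 nm excitation was recorded from HepG2 wells one hour after compound transfer, with DMSO-only wells as vehicle and Rose Bengal sodium equivalency as the scale.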
Test [7] can be described thus: qHTS assay to test for compound auto fluorescence at 535 nm (green) in HepG2 cells (AID 720675).
Test [8] is described as follows: qHTS assay to test for compound auto fluorescence at 460 nm (blue) in HEK293 cells (AID 720678). The procedure, abridged: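 After cell attachment (4-5 hr, 37C), compounds were pinned onto HEK293 monolayers in 10% dialyzed FBS medium. The blue channel (405/460 nm) was read following overnight culture. Equivalency was calculated against triamterene.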
Test [9] can be described thus: qHTS assay to test for compound auto fluorescence at 590 nm (red) in HEK293 cells (AID 720679). The procedure, abridged:
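Plates of HEK293 cells (10% dialyzed FBS) are treated with 23 nL compound or DMSO vehicle after a 4-5 hr attachment period, incubated overnight at 37C, and read for red fluorescence at 540/590nm.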

The nature of test [10]: qHTS assay to test for compound auto fluorescence at 460 nm (blue) in HEK293 cell free culture (AID 720681). The procedure, abridged: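 Compounds were added to cell-free DMEM with 10% FBS and fluorescence read directly. The blue channel used 405 nm excitation and 460 nm emission, with triamterene as the reference fluorophore.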
Test [11] in a line: qHTS assay to test for compound auto fluorescence at 535 nm (green) in HEK293 cell free culture (AID 720682). The procedure, abridged:
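Green-label autofluorescence (485 nm excitation, 535 nm emission) measured on compound added to cell-free culture medium (DMEM, 10% FBS). Output is expressed relative to fluorescein.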

Test [12] is described as follows: qHTS assay to test for compound auto fluorescence at 590 nm (red) in HEK293 cell free culture (AID 720683). In short, it runs like this: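 Cell-free wells of DMEM with 10% FBS received compound, and intrinsic fluorescence was read at excitation/emission 540/590 nm. Values expressed as equivalence to Rose Bengal sodium.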
A short description of test [13]: qHTS assay to test for compound auto fluorescence at 590 nm (red) in HepG2 cell free culture (AID 720684). The procedure, abridged: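 Compounds are added to culture medium (MEM, 10% FBS) lacking cells, then fluorescence is read at excitation 540 nm, emission 590 nm, with Rose Bengal sodium as the equivalency standard.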
A short description of test [14]: qHTS assay to test for compound auto fluorescence at 460 nm (blue) in HepG2 cell free culture (AID 720685). In short, it runs like this: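 Compound (23 nL) or DMSO pinned into cell-free MEM with 10% FBS; blue fluorescence read at 405/460 nm excitation/emission, expressed as auto-fluorescence equivalency to triamterene.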
A short description of test [15]: qHTS assay to test for compound auto fluorescence at 535 nm (green) in HepG2 cell free culture (AID 720686).
The nature of test [16]: qHTS assay to test for compound auto fluorescence at 460 nm (blue) in HepG2 cells (AID 720687). In short, it runs like this:
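HepG2 cells in MEM with 10% FBS, attached overnight at 37 C, were exposed to compound or DMSO for 1 hr at 37 C, 5% CO2. Blue fluorescence was read at 405/460 nm, with triamterene as reference fluorophore.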

Test [17] concerns the target Glucocorticoid receptor (Homo sapiens) (UniProt P04150). Put plainly: qHTS assay to identify small molecule agonists of the glucocorticoid receptor (GR) signaling pathway (AID 720691; active = well fitted activation curve with a large enough effect in the signal ratio in the repeat runs, not every such curve was filed as active; the % refers to the signal ratio). The procedure, abridged: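 Beta-lactamase reporter activity, read as fluorescence intensity, was measured in GR-bla HeLa cells exposed to compounds for 18 h at 37 C and then loaded with LiveBLAzer B/G FRET substrate for 2 h at room temperature.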

The target is the same in test [18]. Put plainly: qHTS assay to identify small molecule antagonists of the glucocorticoid receptor (GR) signaling pathway (AID 720692; active = well fitted inhibition curve with a large enough effect in the signal ratio in the repeat runs, not every such curve was filed as active; the % refers to the signal ratio). In short, it runs like this:
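Fluorescence from cleaved LiveBLAzer B/G FRET substrate reports GRE-driven beta-lactamase in HeLa cells; compounds are tested against 5 nM dexamethasone (final) over 18 h at 37 C, substrate incubation 2 h at room temperature.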

A short description of test [19]: qHTS assay for small molecule disruptors of the mitochondrial membrane potential (AID 720635). Note: potency is the fitted concentration of half-maximal effect. The procedure, abridged: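 HepG2 cells exposed to compound 1 hr at 37C, then Mito-MPS dye 30 min. Ratio read of aggregate (540/590 nm) versus monomer (490/535 nm) fluorescence.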
The nature of test [20]: qHTS assay to test for compound auto fluorescence at 535 nm (green) in HEK293 cells (AID 720680).

From PubChem BioAssay (Tox21) come the findings set out here.

A number with no mark means an inactive call. Results filed as inconclusive are left out. Activity calls are given as the source filed them. Unless noted, calls come from the whole dose curve; as a rule, active = well fitted curve in the direction sought with a large enough effect in the repeat runs; inconclusive = weak or mixed curves; inactive = no such curve, though single readings can be large; an effect the other way counts as inactive or inconclusive.
% is set by controls: 0 for no effect and ±100 for the full control effect.

Glucocorticoid receptor (Homo sapiens), sequence (P04150 whole entry, looked up): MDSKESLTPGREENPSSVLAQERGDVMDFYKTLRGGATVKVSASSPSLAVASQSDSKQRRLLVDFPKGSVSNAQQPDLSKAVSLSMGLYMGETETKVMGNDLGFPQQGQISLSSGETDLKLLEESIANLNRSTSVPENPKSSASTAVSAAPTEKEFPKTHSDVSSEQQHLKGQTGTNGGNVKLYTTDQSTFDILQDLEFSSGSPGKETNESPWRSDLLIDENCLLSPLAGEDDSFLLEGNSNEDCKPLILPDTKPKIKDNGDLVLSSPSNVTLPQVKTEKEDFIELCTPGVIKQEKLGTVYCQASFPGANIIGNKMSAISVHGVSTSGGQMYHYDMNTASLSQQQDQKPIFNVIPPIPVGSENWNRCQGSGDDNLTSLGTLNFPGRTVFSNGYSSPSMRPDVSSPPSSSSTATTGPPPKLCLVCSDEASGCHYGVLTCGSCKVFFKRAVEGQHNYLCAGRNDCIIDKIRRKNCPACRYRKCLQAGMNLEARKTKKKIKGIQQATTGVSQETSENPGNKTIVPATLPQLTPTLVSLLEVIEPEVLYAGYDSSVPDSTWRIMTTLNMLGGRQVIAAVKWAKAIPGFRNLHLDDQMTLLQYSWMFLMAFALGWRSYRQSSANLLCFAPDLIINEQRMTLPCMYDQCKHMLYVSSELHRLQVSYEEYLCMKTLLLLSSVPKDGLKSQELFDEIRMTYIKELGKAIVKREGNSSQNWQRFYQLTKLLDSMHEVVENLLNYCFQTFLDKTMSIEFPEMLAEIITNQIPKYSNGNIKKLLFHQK

Consider `CC(C)OCC1CO1` (configuration not stated), for which the Potency result in test [1], in test [2], in test [3], in test [4], in [5] and in test [8] was “inactive” throughout. In addition, the Potency entry in test [10], in test [14], in test [16], in test [17] and in test [18] was “inactive” each time. The call in test [6], in test [7], in test [9], in test [11], in [12] and in test [13] was inactive. For the same compound, in test [15], the outcome was inactive.

As to `CCCCCCCCSCCO`, the Potency result in test [1], in test [2], in test [3], in test [4], in test [5] and in test [8] was “inactive” throughout. Besides, the Potency entry in test [10], in test [14], in test [16], in [17] and in test [18] was “inactive” throughout. In addition, the Potency in test [19] was 24.3 µM (active). The call in test [6], in test [9], in [20], in [11], in test [12] and in [13] was inactive. Moreover, the compound was called inactive in test [15].

Turning to `N#C[C@@H]1C[C@@H]2C[C@@H]2N1C(=O)[C@@H](N)C12CC3CC(CC(O)(C3)C1)C2`, the Potency result in test [1], in test [2], in test [3], in test [4], in test [5] and in test [19] was “inactive” in each case. Further, the Potency result in [8], in test [10], in [14], in [16] and in [17] was “inactive” throughout. The compound was called inactive in test [6], in test [20], in test [11], in test [12], in test [13] and in test [15].

`CN1CCN(CCCN2c3ccccc3Sc3ccc(S(=O)(=O)N(C)C)cc32)CC1`: the Potency entry in [1], in test [2], in test [3], in test [4], in test [5] and in [17] was “inactive” throughout. Moreover, the fluorescence, relative to Rose Bengal in test [6] is -0.708% [at 18.6 µM]. For the same compound, the results for the fluorescence, % of fluorescein control in [7] and in [15] were -0.102% [at 18.6 µM] and 0.0675% [at 18.6 µM], respectively. For the same compound, the fluorescence, % of triamterene in test [8] was 0.42% [at 18.6 µM]. Further, the fluorescence, % of fluorescent control in test [9] was 0.005% [at 18.6 µM]; in test [10], 0.0966% [at 18.6 µM]; in test [12] it was 0.122% [at 18.6 µM]; in test [14] it was 0.208% [at 18.6 µM]; in test [16] it was 0.123% [at 18.6 µM]. Further, the fluorescence, % of fluorescein in test [20] is 0.046% [at 18.6 µM]. In test [11], the activity change is 0.0013% [at 18.6 µM]. In addition, the fluorescence, % of Rose Bengal in [13] is 0.748% [at 18.6 µM].

For `CCn1nc(C)c2c1C(=O)NCC(c1ccc(O)cc1)=N2`, the Potency entry in test [1], in [2], in test [3], in test [4], in test [5] and in test [8] was “inactive” in each case. Moreover, the Potency entry in test [10], in [14], in test [16] and in test [17] was “inactive” each time. Further, the call in [6], in test [7], in [9], in test [20], in test [11] and in test [12] was inactive. The result in test [15] was inactive.

Consider `O=C(CCCCCCCCC#CI)Oc1ccccc1`, for which the Potency entry in test [1], in test [2], in [3], in test [4], in test [5] and in [8] was “inactive” in each case. Moreover, the Potency result in test [10], in test [14], in [16] and in test [18] was “inactive” throughout. Besides, the result in [6], in [7], in [9], in test [20], in [11] and in test [12] was inactive. Also, the compound was classed as inactive in test [13] and in test [15].
